High-throughput results as filed in PubChem BioAssay.
Hits are enriched below; roughly 7.1% of the tested compounds scored in any of these assays.
p53 reactivator – mutant p53 re-activation in reporter cells. 320,000 tested, 0.063% active. Potency, µM (doses to about 92.2 µM), for inactives: top-dose activity change, positive = activation, most hits filed as activators. AID 504706. H1299 p53-A138V BP100-luciferase reporter, luminescence, 24 h; note: % of control where 0% means no effect; nearly all actives have a fitted effect of over 45% in size
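p53-null H1299 cells stably carrying temperature-sensitive p53-A138V and a BP100-luciferase reporter were pinned with compounds (4-point, 1:5 series) and held 24 hrs at 37 deg C. Luminescence was read 10 min after detection reagent.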
MCF10A rerep – induces DNA re-replication in MCF 10a normal breast cells; Potency, µM (highest dose often 46.1 µM), inactives show at the top dose activity, positive = re-replication, usual class: activators; 350,000 tested, 2.9% active; MCF 10A DNA re-replication, Hoechst nuclear intensity, 48 h; AID 624296; note: % of control where 0% means no effect; nearly all actives have a fitted effect of over 50% in size
ELG1 repair inh – inhibitors of ELG1-dependent DNA repair in HEK293T cells; HEK293T ELG1-luciferase reporter, luminescence, 16 h; DNA damage induced by 5-fluorouridine; Potency, µM (titrated, usually from 46.1 µM), for the others: at the highest dose activity change, negative = inhibition, usual class: inhibitors; 330,000 tested, 2.3% active; AID 504467; note: % is set by controls: 0 for no effect and ±100 for the full control effect; nearly all actives have a fitted effect of over 55% in size
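DMSO vehicle served as the neutral condition. Each well held 2,000 cells given 5-fluorouridine plus compound; after 16 hr at 37 °C/5% CO2, ONE-Glo was added and luciferase measured 30 min later.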
ELG1 genotox – inducers of genotoxicity in HEK293T ELG1-luciferase cells | HEK293T ELG1-luciferase reporter, luminescence, 16 h | Potency, µM (highest dose often 46 µM), for the others: at the top dose activity change, positive = activation, hits mostly activators | 330,000 tested, 1.3% active; note: % of control where 0% means no effect; nearly all actives have a fitted effect of over 60% in size
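After overnight (16 hr) compound treatment at 37 °C, ELG1-luciferase HEK293T cells were lysed with ONE-Glo; luminescence quantified 30 min later at room temperature.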
SW480 rereplic – DNA re-replication induction in SW480 cells; SW480 DNA re-replication, Hoechst DNA content imaging, 48 h; AID 624297; 340,000 tested, 1.8% active; Potency, µM (series often up to 46.1 µM), without a hit: top-dose re-replication activation, usual class: activators; note: % of control where 0% means no effect; nearly all actives have a fitted effect of over 55% in size
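First, 250 cells per well were seeded. Next, compound or vehicle (23 nL) was pinned in, plates sat 48 hr at 37 C. Finally Hoechst was added for 40 min before fluorescence scanning.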
AT treatment – potential ataxia-telangiectasia treatments restoring KAP-1 phosphorylation; F2112 A-T fibroblasts, KAP-1 phosphorylation AlphaLISA; neocarzinostatin DNA damage 30 min before lysis; Potency, µM (highest dose often 57.5 µM), inactives show top-dose activation, actives largely listed as activators; 320,000 tested, 0.19% active; note: % of control where 0% means no effect; nearly all actives have a fitted effect of over 45% in size
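hTERT-immortalized A-T patient fibroblasts (F2112), 500 cells/well in OPTI-MEM, 1% FBS, got compounds for 60 min, then NCS for 30 min at 37C. Lysates were then assayed for phospho-KAP-1 by AlphaLISA (anti-pKAP1 donor, anti-KAP1 acceptor beads), 6 hr at 25C.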
Numbers without * were called inactive; ? = inconclusive; / = no result shown; [ ] = another dose, or the depositor's remark. Calls come from the whole dose curve; as a rule, active = well fitted curve in the direction sought with a large enough effect; inconclusive = small, poorly fitted or top-dose-only effect, or another doubt; inactive = no such curve, though single readings can be large; an effect the other way counts as inactive or inconclusive. Potency is the fitted concentration of half-maximal effect.

SMILES	p53 reactivator	MCF10A rerep	ELG1 repair inh	ELG1 genotox	SW480 rereplic	AT treatment
COc1cc2c(cc1OC)C1O[C@](CCCCN3C(=O)c4ccccc4C3=O)(C2)Oc2c1c(=O)oc1ccc(F)cc21	/	/	/	/	/	-4%[11.5 µM]
Cc1cccn2c(=O)c3cc(C(=O)NC4CCCCCC4)sc3nc12	10%	?	-3%	6%	20%	-3%
O=C(CCl)c1cc2c3c(c1)CC(=O)N3CCC2	-24%	?	?	21%	16µM*	1%
C=CCCCCCCCCc1nc(SCC(=O)O)n[nH]1	0%	-3%	12%	0%	1%	10%
O=C(CSc1ccc(-c2cccnc2)nn1)Nc1ccc(F)c(F)c1	-4%	16%	13µM*	-19%	0%	0%
CC(C)CN(C1CCS(=O)(=O)C1)S(=O)(=O)c1ccc(C(C)C)cc1 (configuration not stated)	0%	-2%	9%	0%	1%	10%
COC(=O)c1ccc(N2CCCCC2)c(NS(=O)(=O)c2ccc(C)cc2)c1	0%	-4%	-8%	7%	-1%	2%
N#Cc1ccsc1NC(=O)C1CCN(S(=O)(=O)c2cccs2)CC1	-2%	?	-26%	-2%	-245%	-6%
Cc1ccc(-n2ncc3c(NCc4ccccc4)ncnc32)cc1	?	6%	?	4.6µM*	-2%	-3%
CCc1ccc(-n2cc(-c3ccc(F)cc3)[n+]3c2SCCC3)cc1	-1%	25%	4.6µM*	-16%	26%	9%
CC(NCC(=O)NCC(=O)Nc1ccc(F)cc1)c1cccc(C(F)(F)F)c1 (configuration not stated)	-5%	?	-18%	1%	1%	-38%
CN1C[C@@H]2C(c3ccccc3)C3(c4ccc(C#N)cc4)CC2(C3)[C@H]1c1ccccc1 (some centres not stated)	12%	5.2µM*	-5%	-4%	-18%	-6%
COc1ccc(C(=O)NNC(=O)Cc2nc3nc(C)cc(C)n3n2)cc1	4%	0%	9%	0%	0%	5%
COc1ccc(N2C(=O)CC(Sc3ncn[nH]3)C2=O)c(OC)c1 (configuration not stated)	13%	2.3µM*	-15%	0%	7.3µM*	-12%
Cc1nn(C)c(C(=O)NC2C3CC4CC(C3)CC2C4)c1Cl (configuration not stated)	-2%	15%	2%	1%	23µM*	1%
O=C1/C(=C\c2cccc([N+](=O)[O-])c2O)SC(=S)N1Cc1ccccc1	2%	14%	8.2µM*	-9%	2%	-16%
C[C@H](NC(=O)COc1ccc(Cl)cc1)C(=O)N1CCC2(CC1)NCCc1[nH]cnc12	-7%	?	0%	-1%	2%	6%
COc1cc(OC)cc(-c2c(-c3cccs3)c3cc(-c4ccc(C(N)=O)cc4)ccc3n2C)c1	-2%	16µM*	20%	?	?	-6%
Cc1cccc(NC(=O)c2ccc(N3CCCCC3)c([N+](=O)[O-])c2)n1	?	10µM*	?	?	-5%	-6%
c1ccc(CCNc2nc3ccccc3n3nnnc23)cc1	6%	3%	?	?	-1%	-2%
O=C(c1cc2cc(F)ccc2[nH]1)N1CCC(Cc2ccccc2)CC1	23%	8.2µM*	7%	-2%	5%	12%
CCOc1ccccc1CNC(=O)Cn1ccc2cc(S(=O)(=O)N3CCC(C)CC3)ccc21	0%	?	-11%	-3%[9.26 µM]	-15%	7%
CC(=O)Nc1ccc(S(=O)(=O)N(C)CC(=O)OC2CCCCC2=O)cc1 (configuration not stated)	7%	-6%	17%	1%	-5%	0%
Cn1c(-c2cc3ccc(OC(=O)C(C)(C)C)cc3oc2=O)nc2ccccc21	?	-7%	?	?	?	10%
Cc1[nH]c(-c2ccc(F)cc2)cc1C(=O)N1CCN(c2ccc(Cl)cc2)CC1	-1%	5.8µM*	-28%	-9%	-2%	1%
SMILES	p53 reactivator	MCF10A rerep	ELG1 repair inh	ELG1 genotox	SW480 rereplic	AT treatment
NC(=O)c1nsc(C(=O)N(Cc2ccco2)C(C(=O)NCc2ccc(F)cc2)c2ccc(O)cc2)c1N (configuration not stated)	-8%	13%	12µM*	-19%	-2%	-1%
c1ccc2c(c1)[nH]c1c(NCC3CCCO3)ncnc12 (configuration not stated)	-10%	6%	15µM*	-10%	-4%	5%
COC(=O)c1cc(S(=O)(=O)N2CCOCC2)c(Cl)cc1N1CCOCC1	-5%	-179%[0.0737 µM]	-7%	-3%	-3%	0%
O=[N+]([O-])c1ccc(O)c(/C=N/n2cnc3ccccc32)c1	27%	28%	21µM*	-10%	-122%	1%
COc1ccccc1N1CCN(C2CCCN(C(=O)c3cccc(-c4ccco4)c3)C2)CC1 (configuration not stated)	0%	?	23µM*	-22%	11%	0%
COc1cc2c(cc1OC)C(NNC(=O)c1ccc(Br)o1)=NC(C)(C)C2	-5%	6%	?	-7%	0%	-3%
COc1ccc2[nH]c(-c3cccc(F)c3)cc(=O)c2c1	?	1.3µM*	?	13µM*	0.73µM*	-6%
CC(=O)c1cccc(NC(=O)C(C)OC(=O)CN2C(=O)NC(C)(C)C2=O)c1 (configuration not stated)	-2%	10%	10%	-2%	-7%	5%
Cc1ccc(NC(=O)COc2ccc(CCO)cc2-n2nc3ccccc3n2)cc1C	-4%	?	18µM*	-5%	10%	2%
COc1ccc(NC(=O)CNCc2ccc(Cl)cc2)cc1S(=O)(=O)N1CCOCC1	0%	7%	0%	-2%	-14%	17%
CCn1ccnc1CN1CCc2c([nH]c3ccccc23)C1C1CCCCC1 (configuration not stated)	0%	-4%	-14%	-23%	-3%	4%
COc1ccc(-n2c(SCC(=O)Nc3nccs3)nnc2-c2ccoc2C)cc1	-2%	10%	21µM*	0%	0%[9.22 µM]	5%
COc1ccc(-n2c(N)c(C(=O)NCc3ccco3)c3nc4ccccc4nc32)c(OC)c1	?	7.1µM*	-25%	2%	2.1µM*	22%
C[C@]12CCC(=O)C=C1CCC1C2C(=O)C[C@]2(C)C1CC[C@]2(O)C(=O)CO (some centres not stated)	/	-1%	/	/	-4%	/
